Assay outcomes (PubChem)
EP2 modulator – modulates human prostaglandin E2 receptor EP2 signaling; AID 940; EP2-expressing cells, cAMP HTRF FRET, PGE2 co-stimulation; 260,000 compounds, 0.83% hits; induction, % at 25 µM;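 active = compounds whose cAMP rise, as percent of the full-agonist control response, exceeds 60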;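 also: rat C6 glioma line stably carrying human EP2 under a CMV promoter; the protocol text gives 20 µM as final concentration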
EP2 antag – blocks the human prostaglandin E2 receptor EP2; P43116; C6 glioma cells expressing human EP2, cAMP TR-FRET; cells stimulated with saturating PGE2; inhibition, % at 25 µM; 260,000 compounds, 0.52% hits; AID 1422;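 active = percent inhibition above 40 after rounding to a whole number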;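 also: rat C6 glioma host cells with rolipram phosphodiesterase inhibitor present; the protocol text gives 20 µM as final concentration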
CHT block – inhibitors of human choline transporter CHT; Q9GZV3; CHT-expressing cells, membrane potential dye, choline response; active compounds read low; B-score at 10 µM; 310,000 compounds, 0.86% hits;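 active = B-score over 3 SD under the library average, and starting fluorescence ratio not unusually high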;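 also: choline stimulus applied at its EC90 after an EC20 pre-addition; B-score computed on integrated fluorescence ratio after choline addition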
Target sequence (Q9GZV3 whole entry, looked up): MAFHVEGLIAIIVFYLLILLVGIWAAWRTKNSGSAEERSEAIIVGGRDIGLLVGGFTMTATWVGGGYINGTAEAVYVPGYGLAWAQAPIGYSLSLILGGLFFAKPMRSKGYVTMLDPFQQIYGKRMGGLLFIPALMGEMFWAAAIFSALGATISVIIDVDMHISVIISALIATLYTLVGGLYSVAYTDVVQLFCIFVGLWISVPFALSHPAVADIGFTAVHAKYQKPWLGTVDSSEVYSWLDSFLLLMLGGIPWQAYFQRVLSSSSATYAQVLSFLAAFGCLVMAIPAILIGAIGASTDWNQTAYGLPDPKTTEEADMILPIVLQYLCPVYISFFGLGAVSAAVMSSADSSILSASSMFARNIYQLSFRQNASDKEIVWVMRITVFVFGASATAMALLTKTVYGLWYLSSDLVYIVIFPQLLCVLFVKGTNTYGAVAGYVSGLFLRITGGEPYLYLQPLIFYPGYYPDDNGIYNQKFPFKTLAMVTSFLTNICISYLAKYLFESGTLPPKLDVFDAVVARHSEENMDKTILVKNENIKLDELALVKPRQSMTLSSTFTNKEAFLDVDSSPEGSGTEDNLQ
CHT PAM – allosterically activates the human high affinity choline transporter; Q9GZV3; CHT-expressing cells, membrane potential dye, choline EC20; active compounds read high; LV-AA mutant CHT in HEK293 cells; B-score at 10 µM; 310,000 compounds, 0.49% hits; AID 488977;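 active = initial fluorescence not abnormally high and integrated response B-score, plate-corrected, over 3 SD above library mean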
CHT block conf – human CHT inhibition, confirmatory screen; 2,400 compounds, 70% hits; shares compounds with CHT block; CHT-expressing cells, choline membrane potential dye; LV-to-AA substituted CHT, HEK293 cells; CHT activity remaining % of control (active compounds read low), % at 10 µM;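 active = choline transporter activity left, mean of duplicates at 10 µM, below buffer-only control mean minus 3 SD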;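 also: depolarization triggered by choline at its EC90 following an EC20 pre-addition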
HEK293 CHT ctr – activity in parental HEK293 cells lacking CHT; shares compounds with CHT block; membrane potential dye, choline response; active = decrease or increase beyond buffer ±3SD; membrane potential ratio readout (active if shifted either direction beyond buffer ±3SD; no single direction) at 10 µM; 2,400 compounds, 4% hits; AID 493222;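 also: parental cells lack the transporter so any hit is non-specific; ratio is peak minus trough fluorescence over baseline after EC90 choline challenge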
Each line names hits and unclear results; the compound was inactive in the other large screens (follow-up assays come after a bar, where shown). Only some compounds are listed: those with a hit (about 2.1% of all), similar ones and a draw of the others.

Cc1c(/C=N\NC(=O)c2ccc([N+](=O)[O-])cc2)cnn1C	CHT block -7.7 | CHT block conf inactive | HEK293 CHT ctr inactive
CCS(=O)(=O)C1=NSC2=NC(=O)/C(=C\c3ccc(OS(=O)(=O)c4ccccc4)c(OC)c3)C(=N)N21	CHT block -5.26 (no result: EP2 modulator, EP2 antag) | CHT block conf 47.5% | HEK293 CHT ctr inactive
Cc1ccc(/C=N/NC(=O)c2n[nH]c3c2CCCC3)cc1	none
O/N=C/c1ccnc(SCc2ccccc2)n1	CHT block -5.1 | CHT block conf 59% | HEK293 CHT ctr inactive
O=C(Nc1ccccc1O)c1ccccc1O	CHT block -8.85 | CHT block conf 40.4% | HEK293 CHT ctr inactive
Cc1ccc(NC(=O)CN2CCC(C(=O)c3ccc4c(c3)OCCO4)CC2)c(Br)c1	none (no result: CHT block, CHT PAM)
Cc1c(C(=O)OC(C)CC[N+](C)(C)C)oc2ccccc12 (stereo unspecified)	none (no result: CHT block, CHT PAM)
CCC(=O)N1N=C(c2ccc(NS(C)(=O)=O)cc2)CC1c1ccc2nccnc2c1 (stereo unspecified)	none (no result: CHT block, CHT PAM)
CCS(=O)(=O)C1=NN2C(=N)/C(=C\c3ccc(OS(=O)(=O)c4ccccc4)cc3)C(=O)N=C2S1	CHT block -8.65 (no result: EP2 modulator, EP2 antag) | CHT block conf 41.8% | HEK293 CHT ctr inactive
c1ccc(CN2CCN(c3nc(N4CCOCC4)c4ccccc4n3)CC2)cc1	none (no result: EP2 modulator)
N#Cc1cc(N2CCCCC2)c([N+](=O)[O-])cc1C#N	none
CCc1cc(-c2nc(N)ncc2-c2csc(C)n2)c(O)cc1OC	CHT block -7.8 | CHT block conf inactive | HEK293 CHT ctr inactive
CN1CCN(c2ccc(S(=O)(=O)N3CCCCC3)cc2NC(=O)CSCc2ccccc2)CC1	CHT block -6.8 (no result: EP2 modulator, EP2 antag) | CHT block conf 48% | HEK293 CHT ctr inactive
CC(C)(C)NS(=O)(=O)c1ccc(N2CCCC2=O)cc1	none (no result: CHT block, CHT PAM)
Cc1cc(NC(=O)Cc2ccccc2)c2ccccc2n1	none
O=C(Nc1ccc2c(c1)OCCO2)c1ccc(S(=O)(=O)N2CCCCC2)cc1	CHT block -6.1 | CHT block conf inactive | HEK293 CHT ctr inactive
O=C(CCCCCCN1C(=O)c2ccccc2C1=O)N1CCC(c2ccccc2)C1 (stereo unspecified)	CHT block -6.1 | CHT block conf inactive | HEK293 CHT ctr inactive
Cc1sc2ncnc(N(C)Cc3ccco3)c2c1C	CHT block -5.1 | CHT block conf inactive | HEK293 CHT ctr inactive
O=C(NNC(=O)c1cccc(S(=O)(=O)N2CCN(c3ccccc3)CC2)c1)c1ccc(Cl)cc1	CHT block -5.4 | CHT block conf inactive | HEK293 CHT ctr inactive
CCCCCn1c(CCNC(=O)CCC)nc2ccccc21	CHT block -6.16 | CHT block conf 60.0% | HEK293 CHT ctr inactive
Cc1ccnc(SCc2cc(=O)c(OC(=O)c3ccc(S(=O)(=O)N(C)C)cc3)co2)n1	CHT block -6.5 | CHT block conf 58% | HEK293 CHT ctr inactive
COc1ccc(Cn2cnc3c([N+](=O)[O-])c(C)c(C)cc32)cc1	CHT block -9.4 | CHT block conf 34% | HEK293 CHT ctr inactive
CCS(=O)(=O)Nc1cccc(C2=NN(S(=O)(=O)c3ccccc3)C(c3ccco3)C2)c1 (stereo unspecified)	none
Cc1n[nH]c(C)c1Sc1ccccc1N=Cc1cc(Cl)cc([N+](=O)[O-])c1O	CHT block -7.9 | CHT block conf 36% | HEK293 CHT ctr inactive
CCOCCCNC(=O)c1cccc(NC(=O)C2=C(C)OCCS2)c1	none (no result: EP2 modulator, EP2 antag)
COc1ccc(S(=O)(=O)N2CCC(c3nc4ccc(Cl)cc4[nH]3)CC2)cc1	none (no result: CHT block, CHT PAM)
Cc1n[nH]c(=S)n1NCc1ccc(Cl)cc1Cl	none (no result: CHT block, CHT PAM)
CC(C)CS(=O)(=O)C1=NSC2=NC(=O)/C(=C\c3ccc(OC(=O)c4ccco4)cc3)C(=N)N21	CHT block -6.91 (no result: EP2 modulator, EP2 antag) | CHT block conf 64.9% | HEK293 CHT ctr inactive
COc1ccc(C2=NN(C(=O)c3cccs3)C(c3ccc(OC)cc3)C2)cc1 (stereo unspecified)	none
CC1Cc2nc(SCC(=O)Nc3nc4ccccc4s3)n(C)c(=O)c2S1 (stereo unspecified)	CHT block -5.1 | CHT block conf inactive | HEK293 CHT ctr inactive
O=C(Nc1ccc(S(=O)(=O)N2CCCCC2)cc1)c1c(Cl)cccc1Cl	none (no result: CHT block, CHT PAM)
Cc1ccc(CS(=O)Cc2ccc(C(=O)NC3CCC(C)CC3)o2)cc1 (stereo unspecified)	CHT block -9.79 (no result: EP2 modulator, EP2 antag) | CHT block conf 3.4% | HEK293 CHT ctr inactive
O=C1C2C(C(=O)N1/N=C/c1cc(Br)cc([N+](=O)[O-])c1O)C1C=CC2C12CC2 (stereo unspecified)	CHT block -7.6 | CHT block conf 43% | HEK293 CHT ctr inactive
O=C(Nc1cccc(N2C(=O)C=CC2=O)c1)c1cccs1	none (no result: EP2 modulator, EP2 antag)
Cc1ccc(CS(=O)Cc2ccc(C(=O)NC3CCCC(C)C3C)o2)cc1 (stereo unspecified)	CHT block -9.68 (no result: EP2 modulator, EP2 antag) | CHT block conf 19.6% | HEK293 CHT ctr inactive
O=C(COc1ccc2ccccc2c1)NNC(=O)Cc1cccc2ccccc12	none
Cn1c(=O)[nH]c(=O)c2c1nc(N1CCc3ccccc3C1)n2CCSc1nc2ccccc2s1	none
CCOC(=O)c1cnc2c(C(F)(F)F)cccc2c1N1CCN(C)CC1	CHT block -10.3 (no result: EP2 modulator, EP2 antag) | CHT block conf 29.6% | HEK293 CHT ctr 3.33
COc1ccc([C@@H]2C[C@H](C(=O)NCc3ccccn3)N(C)S(=O)(=O)N2)cc1OC	none (no result: EP2 antag, CHT block, CHT PAM)
CC1=C(C(=O)Nc2cccc(C(=O)NC3CCCCC3C)c2)SCCO1 (stereo unspecified)	none (no result: EP2 modulator, EP2 antag) | CHT block conf 46% | HEK293 CHT ctr inactive
Cc1ccnc(NS(=O)(=O)c2ccc(NC(=O)c3ccc(Cl)cc3[N+](=O)[O-])cc2)n1	CHT block -5.5 (no result: EP2 modulator, EP2 antag) | CHT block conf 51% | HEK293 CHT ctr inactive
O=C1CSC(=S)N1/N=C/c1c(F)cccc1F	CHT block -5.6 (no result: EP2 modulator, EP2 antag) | CHT block conf 71% | HEK293 CHT ctr inactive
Cc1cc2sc(N)nc2cc1N	none (no result: CHT block, CHT PAM)
CCC1=NN2C(=N)/C(=C/c3ccc(OS(=O)(=O)c4ccccc4)cc3)C(=O)N=C2S1	none (no result: EP2 modulator, EP2 antag)
O=C(NCc1nc(-c2ccccc2)cs1)c1ccccc1	CHT block -6.52 | CHT block conf 71.3% | HEK293 CHT ctr inactive
Cn1c(SCC(=O)Nc2ccc(Br)cc2)nnc1-c1ccccc1Br	none (no result: CHT block, CHT PAM)
Cc1cc(-c2cn3c4c(nnc3n2)CCCC4)ccc1NC(=O)C(C)N1CCCC1=O (stereo unspecified)	none (no result: EP2 antag, CHT block, CHT PAM)
Cc1cccc(NC(=O)N(Cc2cccnc2)Cc2cc3cc(C)ccc3n3nnnc23)c1	none (no result: CHT block, CHT PAM)
O=[N+]([O-])c1cc(C(F)(F)F)cc([N+](=O)[O-])c1N1CCCNCC1	CHT block -8.8 | CHT block conf 16% | HEK293 CHT ctr inactive
CC(C)(C)n1nc(-c2ccc(Cl)cc2)c2c(N)ncnc21	none
Cn1c(=N)n(CC(=O)c2ccc(Br)s2)c2ccccc21	none (no result: EP2 antag)
O=C(c1cccc(S(=O)(=O)N2CCCC2)c1)N1CCN(c2ccccc2)CC1	none
CCc1nc(NCc2ccccn2)c2oc3ccccc3c2n1	none | CHT block conf 56% | HEK293 CHT ctr inactive
COC(=O)CCCC1=CC2=C(c3ccccc3)C(=O)C(C)(OC(=O)C3CCCC3)C(=O)C2=CN1CCCCO (stereo unspecified)	none
